Measurements published in the supplement of paper PMC6555819.

Experiments:
Test in all cases: PBM binding z-score (relative to random genomic background probes); higher = stronger binding; sequences stand for … in GC…GCGATTGACAGCGTAGAATGAAGG
[1] = test system: FXR:RXRa (NR concentration 270 nM, RXRa partner concentration 90 nM)
In short: (§1)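 Random background probes are the reference for binding z-scores. These scores derive from regression-normalized fluorescence on custom Agilent 4×180K protein-binding microarrays incubated 1 h with ligand-free nuclear receptor dimers. Binding was detected with antibodies against each partner (one per run).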

[2] = test system: LXRa:RXRa (NR concentration 270 nM, RXRa partner concentration 90 nM)
In short: as §1

[3] = test system: LXRa homodimer (NR concentration 270 nM)
In short: as §1

[4] = test system: LXRb:RXRa (NR concentration 270 nM, RXRa partner concentration 90 nM)
In short: as §1

[5] = test system: LXRb homodimer (NR concentration 270 nM)
In short: as §1

[6] = test system: PPARa:RXRa (NR concentration 270 nM, RXRa partner concentration 90 nM)
In short: as §1

[7] = test system: PPARg:RXRa (NR concentration 180 nM, RXRa partner concentration 90 nM)
In short: as §1

[8] = test system: PPARg:RXRa 270nM:90nM, anti-RXR (NR concentration 270 nM, RXRa partner concentration 90 nM)
In short: as §1

[9] = test system: PPARg:RXRa 30nM:10nM, anti-RXR (NR concentration 30 nM, RXRa partner concentration 10 nM)
In short: as §1

[10] = test system: PPARg:RXRa 90nM:30nM, anti-RXR (NR concentration 90 nM, RXRa partner concentration 30 nM)
In short: as §1

[11] = test system: PPARg:RXRa DBDmut IVT, anti-RXR (DBD mutation: RXRa K156A/R161A, NR concentration 270 nM, RXRa partner concentration 90 nM)
In short: as §1

[12] = test system: PPARg:RXRa IVT, anti-PPARg (NR concentration 270 nM, RXRa partner concentration 90 nM)
In short: as §1

[13] = test system: PPARg DBDmut:RXRa IVT, anti-PPARg (DBD mutation: PPARg1 K132A/R137A, NR concentration 270 nM, RXRa partner concentration 90 nM)
In short: as §1

[14] = test system: PPARg DBDmut IVT, anti-PPARg (DBD mutation: PPARg1 K132A/R137A, NR concentration 270 nM)
In short: as §1

[15] = test system: PPARg homodimer (NR concentration 180 nM)
In short: as §1

[16] = test system: PXR:RXRa (NR concentration 270 nM, RXRa partner concentration 90 nM)
In short: as §1

[17] = test system: PXR homodimer (NR concentration 270 nM)
In short: as §1

[18] = test system: RARa:RXR (NR concentration 270 nM, RXRa partner concentration 90 nM)
In short: as §1

[19] = test system: RARa homodimer (NR concentration 270 nM)
In short: as §1

[20] = test system: RARb:RXRa (NR concentration 270 nM, RXRa partner concentration 90 nM)
In short: as §1

| Sequence | PBM binding z-score [1] | PBM binding z-score [2] | PBM binding z-score [3] | PBM binding z-score [4] | PBM binding z-score [5] | PBM binding z-score [6] | PBM binding z-score [7] | PBM binding z-score [8] | PBM binding z-score [9] | PBM binding z-score [10] | PBM binding z-score [11] | PBM binding z-score [12] | PBM binding z-score [13] | PBM binding z-score [14] | PBM binding z-score [15] | PBM binding z-score [16] | PBM binding z-score [17] | PBM binding z-score [18] | PBM binding z-score [19] | PBM binding z-score [20] |
| --- | --- | --- | --- | --- | --- | --- | --- | --- | --- | --- | --- | --- | --- | --- | --- | --- | --- | --- | --- | --- |
| CCGACTGCGGCAGAAAGGTTACCATACCATCCGG | 0.417 | 0.665 | -0.0134 | 1.08 | -0.692 | 1.85 | 1.33 | 2.53 | 0.645 | 2.19 | -0.1 | 0.0365 | -0.709 | -0.931 | 0.55 | 1.05 | -0.0131 | 1.42 | -0.186 | 1.29 |
| CCGACTGGGGCAAGGTTACCATAACGCACAGCCA | 0.287 | 0.668 | -0.166 | 0.835 | -1.25 | 2.12 | 2.78 | 3.43 | 1.23 | 2.86 | 3.29 | 3.67 | -0.449 | -0.891 | 0.674 | 0.267 | -0.266 | 0.99 | 0.394 | 1.75 |
| CGTCCAAGGTCATAGGAGGTAAGTGAAGACAGAT | 7.22 | 5.32 | 0.86 | 3.76 | 0.57 | 5.49 | 4.65 | 4.94 | 1.76 | 3.49 | 2.54 | 3.38 | 0.738 | 0.602 | 2.39 | 4.29 | 1.22 | 3.98 | 1.57 | 4.88 |
| ACAATGAGGTTATACGTAGATCAGGGAAGAAAGT | 2.38 | 2.12 | -0.0615 | 1.59 | 0.813 | 2.93 | 1.84 | 1.69 | 0.688 | 0.925 | 2.72 | 1.93 | 1.33 | 1.68 | 0.816 | 1.19 | 0.655 | 1.82 | 0.312 | 1.69 |
| CAAACTAGGTCAAGAGGTCAACGTCCGCTTCCCG | 6.68 | 6.31 | 5.46 | 5.27 | 1.55 | 6.6 | 9.74 | 8.42 | 7.54 | 8.92 | 8.45 | 8.58 | 3.13 | 2.14 | 8.6 | 6.18 | 1.76 | 7.72 | 4.74 | 5.47 |
| AATACAGGGTCACTAGGCCAGTGTAGGTACGAAT | 5.94 | 5.39 | 1.08 | 3.91 | 0.765 | 5.69 | 7.83 | 6.59 | 3.05 | 5.85 | 4.34 | 5.58 | 1.71 | 1.25 | 2.55 | 3.37 | 0.255 | 4.63 | 0.647 | 4.13 |
| AGTCAAAGTTAACTAGGTAACGTAAGATTCAGCT | -0.192 | 0.0304 | -0.49 | -0.0459 | -0.318 | 2.16 | 2.33 | 2.5 | 0.593 | 1.89 | 3.88 | 4.72 | 1 | 1.26 | 0.27 | -0.0411 | -0.0667 | 0.226 | 0.167 | 0.61 |
| TCCGCTAGGTCAACGATGGTCAGCTAATCTGCTA | 2.89 | 2.67 | 0.0246 | 1.54 | -0.303 | 3.09 | 2 | 2.53 | 1.82 | 2.22 | 3.72 | 3.71 | -0.291 | -0.242 | 0.617 | 1.19 | -0.762 | 1.69 | -0.297 | 4.13 |
| ATACCAAGGTGATCGTGAGGTCCTTGATACTAAC | 0.569 | -0.0765 | -0.204 | 0.177 | -0.319 | 0.562 | 0.44 | 0.0314 | -0.102 | -0.134 | 0.257 | 0.989 | 0.0116 | -0.0653 | -0.043 | 0.241 | 0.00841 | 0.662 | 0.0164 | 0.729 |
| CATGCTAGGTCAATGGTCAGCTAAAGCAGCTCGC | 3.18 | 2.65 | 0.2 | 1.38 | 0.174 | 3.04 | 4.43 | 4.63 | 2.27 | 4.38 | 3.11 | 3.53 | -0.274 | -0.0398 | 1.14 | 0.721 | -0.406 | 1.82 | -0.113 | 3.87 |
| TCATATAGGTAAATGCTAGGTGGAAGTCCGATCT | 0.532 | 0.496 | 0.0241 | 0.66 | -0.216 | 0.983 | 0.493 | 2.41 | 3.84 | 2.88 | 3.98 | 2.01 | 1.68 | 0.774 | 0.237 | 0.234 | 0.0145 | 0.241 | 0.904 | 0.253 |
| CGAAAGAGGGCATGAGTTGATAGCAAATGCCGAT | 0.277 | 0.423 | -0.431 | 0.0383 | -0.529 | 1.7 | 1.14 | 1.19 | 0.0878 | 0.644 | 2.11 | 1.03 | 0.384 | -0.376 | -0.223 | 0.604 | -0.0785 | 0.777 | -0.0626 | 2.08 |
| ATCTCTAGGTAGCAAGTTCAGTGAAAGAGAGGAC | 0.337 | 0.333 | 0.238 | 0.0819 | 0.153 | 0.475 | 0.327 | 0.887 | 0.0265 | 0.756 | 0.208 | 0.604 | 0.0162 | 0.501 | 0.437 | 1.22 | 1.35 | 0.324 | 0.221 | 0.981 |
| GCATATAGGTAATACAAGTTGAAAGTCCGATTGT | 0.281 | 0.793 | -0.112 | 0.0778 | -0.33 | 1 | 1.05 | 0.484 | -0.0817 | 0.166 | 4.35 | 2.61 | 1.06 | 0.954 | 0.423 | 0.787 | 0.733 | 0.761 | 0.554 | 0.148 |
